# PubChem BioAssay (NCATS)
# Records with an inconclusive call do not appear. Unmarked numbers belong to inactive results. Calls of active or inactive are those of the source. The call rests on the fitted dose curve.
# Target: Cytochrome P450 1A2 (Homo sapiens) (UniProt P05177)
# Assay: p450-cyp1a2 (AID 410);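 on activity change, negative = inhibition: -100% = full effect of reference inhibitor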
# Details: recombinant CYP1A2, luciferin-ME demethylation, luminescence; series mostly up to 11.4 µM; activity change, negative = inhibition: at the top concentration
# How it was run: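 Inhibition was calculated relative to 57 uM furafylline (full inhibition). The reaction used human CYP1A2 at 20nM with Luciferin-ME at its Km, 100uM, driven by an NADPH-regenerating system for 60 min at room temperature.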
# Potency means the concentration at half of the fitted maximal effect.
# Chain of Cytochrome P450 1A2 (Homo sapiens) (P05177 whole entry, looked up): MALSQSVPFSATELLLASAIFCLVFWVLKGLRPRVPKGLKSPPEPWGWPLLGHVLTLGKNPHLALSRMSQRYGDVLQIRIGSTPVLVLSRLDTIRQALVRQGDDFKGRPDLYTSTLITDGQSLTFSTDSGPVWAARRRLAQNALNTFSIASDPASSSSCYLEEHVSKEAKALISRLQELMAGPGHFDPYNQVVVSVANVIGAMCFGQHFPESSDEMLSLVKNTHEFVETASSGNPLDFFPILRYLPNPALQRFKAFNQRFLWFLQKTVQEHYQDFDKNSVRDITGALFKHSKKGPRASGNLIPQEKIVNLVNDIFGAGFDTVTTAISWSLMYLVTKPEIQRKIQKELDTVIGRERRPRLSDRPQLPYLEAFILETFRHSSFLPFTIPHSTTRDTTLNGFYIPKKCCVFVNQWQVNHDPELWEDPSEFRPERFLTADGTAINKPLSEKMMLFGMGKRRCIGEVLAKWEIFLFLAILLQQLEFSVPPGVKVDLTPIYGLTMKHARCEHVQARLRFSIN
Compound,"activity change, negative = inhibition",Potency
O=S(=O)(O)CCCc1cccc2ccccc12,-16.7% [at 2.29 µM],–
CC(C)(Oc1ccc(-c2cccc3ccccc23)cc1)C(=O)O,8.8%,–
O=[N+]([O-])c1cc(Cc2cc([N+](=O)[O-])c3cccnc3c2O)c(O)c2ncccc12,-31.1% [at 2.29 µM],–
O[C@@H](COc1cccc2ccccc12)CN1CCOCC1,–,3980 nM (active)
FC(F)(F)c1nc(SCc2ccc(Cl)cc2)n[nH]1,-18.8% [at 2.29 µM],–
O=C1c2ccccc2-c2ccc(NC(=O)[C@H]3CCCC[C@@H]3C(=O)O)cc21,–,1000 nM (active)
CCOC(=O)C1=C(C)NC(=O)N[C@@H]1c1coc2cc(C)cc(C)c2c1=O,–,2510 nM (active)
OCCCSCCO,-19.1% [at 2.29 µM],–
CC1=N[C@@](C)(COC(=O)[C@]2(C)N[C@](C)(CO)CO2)COC1=O,6.9% [at 2.29 µM],–
NCC[C@H](N)C(=O)O,-8.9% [at 2.29 µM],–
O=S(=O)(c1ccccc1)N1CN2CN(C1)CN(S(=O)(=O)c1ccccc1)C2,-14.9%,–
NC(=O)Nc1n[nH]c(-c2ccccc2)n1,–,3160 nM (active)
C[C@@]1(C(=O)O)CCC[C@@H]1C(=O)O,-9.8% [at 2.29 µM],–
CCOC(=O)C(C)(C)[C@H](O)C(C)C,-1.7%,–
N=C(N)[C@H](N=Nc1ccccc1)C(N)=O,–,794 nM (active)
O=C(Cn1ccc(=O)[nH]c1=O)Nc1ccc(C(=O)O)c(O)c1,-16.5% [at 2.29 µM],–
